# Laboratory results from the supplement of paper PMC9801561.
# ± gives the standard deviation of the averaged measurements.
# Tests used:
# [1] = system: Escherichia coli Nissle 1917; assay: area under OmniLog respiration curve over 48 h (OmniLog units x h); higher = more growth / nutrient utilisation; extreme values may be limits of the assay; details: incubation: 48 h, 37 °C
# [2] = system: Escherichia coli Nissle 1917; assay: DuctApe activity index of respiration/growth curve (0 no growth to 9 maximum) (index 0-9); higher = more growth / nutrient utilisation, active = 3 or more; extreme values may be limits of the assay; details: incubation: 48 h, 37 °C
# [3] = nutrient role: C-Source, amino acid
# [4] = nutrient role: sole nitrogen source (pyruvate carbon)
# [5] = nutrient role: C-Source, carboxylic acid
# [6] = nutrient role: sole sulfur source (pyruvate carbon)
# [7] = nutrient role: C-Source, carbohydrate
# [8] = nutrient role: sole phosphorus source (pyruvate carbon)
# 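Wherever DuctApe activity index of respiration/growth curve (0 no growth to 9 maximum) is given: biolog PM4 phosphorus and sulfur plates, tetrazolium violet dye reduction read in the OmniLog every 15 min, kinetic curves scored by DuctApe, each plate run in triplicate.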
structure (smiles),measurement,setting,value
NC(=O)C[C@H](N)C(=O)O [L-Asparagine],area under OmniLog respiration curve,[1]; [3],8660 ± 760
same,area under OmniLog respiration curve,[1]; [4],8770 ± 1400
same,DuctApe activity index,[2]; [3],8.67 (active)
same,DuctApe activity index,[2]; [4],8.67 (active)
NCCCC(=O)O [g-Amino-N-Butyric acid],area under OmniLog respiration curve,[1]; [5],4.72
same,area under OmniLog respiration curve,[1]; [4],2000 ± 1100
same,DuctApe activity index,[2]; [5],0 (inactive)
same,DuctApe activity index,[2]; [4],4 (active)
N[C@@H](CS)C(=O)O [L-Cysteine],area under OmniLog respiration curve,[1]; [4],9700 ± 1400
same,area under OmniLog respiration curve,[1]; [6],7230 ± 260
same,DuctApe activity index,[2]; [4],8.67 (active)
same,DuctApe activity index,[2]; [6],7.33 (active)
O=P(O)(O)O[C@H]1O[C@H](CO)[C@@H](O)[C@H](O)[C@H]1O [D-Glucose-1-Phosphate],area under OmniLog respiration curve,[1]; [7],8850 ± 750
same,area under OmniLog respiration curve,[1]; [8],8060 ± 560
same,DuctApe activity index,[2]; [7],8.67 (active)
same,DuctApe activity index,[2]; [8],8.33 (active)
NCC(=O)N[C@@H](CCC(=O)O)C(=O)O,area under OmniLog respiration curve,[1]; [3],7660 ± 620
same,area under OmniLog respiration curve,[1]; [4],7640 ± 1700
same,DuctApe activity index,[2]; [3],7.67 (active)
same,DuctApe activity index,[2]; [4],8 (active)
N[C@@H](CCO)C(=O)O [L-Homoserine],area under OmniLog respiration curve,[1]; [3],4.72
same,area under OmniLog respiration curve,[1]; [4],546 ± 600
same,DuctApe activity index,[2]; [3],0 (inactive)
same,DuctApe activity index,[2]; [4],1.33 (inactive)
N[C@@H](CC(=O)O)C(=O)O [L-Aspartic acid],area under OmniLog respiration curve,[1]; [3],8900 ± 710
same,area under OmniLog respiration curve,[1]; [4],8720 ± 1400
same,DuctApe activity index,[2]; [3],8.67 (active)
same,DuctApe activity index,[2]; [4],8.33 (active)
Nc1ncnc2c1ncn2[C@@H]1O[C@H](CO)[C@@H](O)[C@H]1O [Adenosine],area under OmniLog respiration curve,[1]; [7],9110 ± 480
same,area under OmniLog respiration curve,[1]; [4],6810 ± 990
same,DuctApe activity index,[2]; [7],8.67 (active)
same,DuctApe activity index,[2]; [4],7.33 (active)
CSCC[C@H](NC(=O)CN)C(=O)O,area under OmniLog respiration curve,[1]; [4],5710 ± 1300
same,area under OmniLog respiration curve,[1]; [6],5820 ± 90
same,DuctApe activity index,[2]; [4],7 (active)
same,DuctApe activity index,[2]; [6],7 (active)
C[C@H](N)C(=O)NCC(=O)O,area under OmniLog respiration curve,[1]; [3],7280 ± 620
same,area under OmniLog respiration curve,[1]; [4],8020 ± 1200
same,DuctApe activity index,[2]; [3],7.67 (active)
same,DuctApe activity index,[2]; [4],8 (active)
CC(C)C[C@H](N)C(=O)O [L-Leucine],area under OmniLog respiration curve,[1]; [3],15.5 ± 9.5
same,area under OmniLog respiration curve,[1]; [4],804 ± 870
same,DuctApe activity index,[2]; [3],0 (inactive)
same,DuctApe activity index,[2]; [4],1.33 (inactive)
N[C@@H](CCC(=O)O)C(=O)O [L-Glutamic acid],area under OmniLog respiration curve,[1]; [3],7390 ± 830
same,area under OmniLog respiration curve,[1]; [4],7860 ± 1300
same,DuctApe activity index,[2]; [3],7.67 (active)
same,DuctApe activity index,[2]; [4],8 (active)
Cc1cn([C@H]2C[C@H](O)[C@@H](CO)O2)c(=O)[nH]c1=O [Thymidine],area under OmniLog respiration curve,[1]; [7],9560 ± 710
same,area under OmniLog respiration curve,[1]; [4],4.72
same,DuctApe activity index,[2]; [7],8.67 (active)
same,DuctApe activity index,[2]; [4],0 (inactive)
O=C1CC[C@@H](C(=O)O)N1 [L-Pyroglutamic acid],area under OmniLog respiration curve,[1]; [3],6.07 ± 1.2
same,area under OmniLog respiration curve,[1]; [4],4.72
same,DuctApe activity index,[2]; [3],0 (inactive)
same,DuctApe activity index,[2]; [4],0 (inactive)
CC(N)=O [Acetamide],area under OmniLog respiration curve,"[1]; nutrient role: C-Source, amide",9.31 ± 7.2
same,area under OmniLog respiration curve,[1]; [4],26.4 ± 38
same,DuctApe activity index,"[2]; nutrient role: C-Source, amide",0 (inactive)
same,DuctApe activity index,[2]; [4],0 (inactive)
N=C(N)NCCC[C@H](N)C(=O)O [L-Arginine],area under OmniLog respiration curve,[1]; [3],4.72
same,area under OmniLog respiration curve,[1]; [4],7500 ± 1400
same,DuctApe activity index,[2]; [3],0 (inactive)
same,DuctApe activity index,[2]; [4],8 (active)
NCC(=O)O [Glycine],area under OmniLog respiration curve,[1]; [3],4.72
same,area under OmniLog respiration curve,[1]; [4],4420 ± 1100
same,DuctApe activity index,[2]; [3],0 (inactive)
same,DuctApe activity index,[2]; [4],6 (active)
NCCCCN [Putrescine],area under OmniLog respiration curve,"[1]; nutrient role: C-Source, amine",13.7 ± 8.1
same,area under OmniLog respiration curve,[1]; [4],31.6 ± 46
same,DuctApe activity index,"[2]; nutrient role: C-Source, amine",0 (inactive)
same,DuctApe activity index,[2]; [4],0 (inactive)
O=c1[nH]cnc2c1ncn2[C@@H]1O[C@H](CO)[C@@H](O)[C@H]1O [Inosine],area under OmniLog respiration curve,[1]; [7],9540 ± 290
same,area under OmniLog respiration curve,[1]; [4],24.8 ± 35
same,DuctApe activity index,[2]; [7],9 (active)
same,DuctApe activity index,[2]; [4],0 (inactive)
NCCC[C@H](N)C(=O)O [L-Ornithine],area under OmniLog respiration curve,[1]; [3],34.5 ± 27
same,area under OmniLog respiration curve,[1]; [4],2670 ± 1300
same,DuctApe activity index,[2]; [3],0 (inactive)
same,DuctApe activity index,[2]; [4],4 (active)
CC(=O)N[C@@H](CCC(=O)O)C(=O)O [N-Acetyl-L-Glutamic acid],area under OmniLog respiration curve,[1]; [3],4.72
same,area under OmniLog respiration curve,[1]; [4],4.72
same,DuctApe activity index,[2]; [3],0 (inactive)
same,DuctApe activity index,[2]; [4],0 (inactive)
NC(=O)[C@H]1O[C@@H](O)[C@H](O)[C@@H](O)[C@@H]1O [Glucuronamide],area under OmniLog respiration curve,"[1]; nutrient role: C-Source, amide",33.5 ± 50
same,area under OmniLog respiration curve,[1]; [4],2520 ± 1200
same,DuctApe activity index,"[2]; nutrient role: C-Source, amide",0.333 (inactive)
same,DuctApe activity index,[2]; [4],4.33 (active)
N[C@H]1C(O)O[C@H](CO)[C@@H](O)[C@@H]1O (stereo partly drawn) [D-Glucosamine],area under OmniLog respiration curve,[1]; [7],8060 ± 400
same,area under OmniLog respiration curve,[1]; [4],2180 ± 1100
same,DuctApe activity index,[2]; [7],8 (active)
same,DuctApe activity index,[2]; [4],3.33 (active)
CC(=O)N[C@H]1C(O)O[C@H](CO)[C@H](O)[C@@H]1O (stereo partly drawn) [N-Acetyl-D-Galactosamine],area under OmniLog respiration curve,[1]; [7],8120 ± 580
same,area under OmniLog respiration curve,[1]; [4],992 ± 1000
same,DuctApe activity index,[2]; [7],8 (active)
same,DuctApe activity index,[2]; [4],2.33 (inactive)
NCCCC[C@H](N)C(=O)O [L-Lysine],area under OmniLog respiration curve,[1]; [3],10.5 ± 10
same,area under OmniLog respiration curve,[1]; [4],301 ± 240
same,DuctApe activity index,[2]; [3],0 (inactive)
same,DuctApe activity index,[2]; [4],1 (inactive)
O=C[C@H](O)[C@@H](O)[C@H](O)[C@H](O)COP(=O)(O)O [D-Glucose-6-Phosphate],area under OmniLog respiration curve,[1]; [7],10100 ± 940
same,area under OmniLog respiration curve,[1]; [8],8680 ± 490
same,DuctApe activity index,[2]; [7],9 (active)
same,DuctApe activity index,[2]; [8],8.67 (active)
N[C@@H](CO)C(=O)O [L-Serine],area under OmniLog respiration curve,[1]; [3],8500 ± 700
same,area under OmniLog respiration curve,[1]; [4],7360 ± 1300
same,DuctApe activity index,[2]; [3],8.67 (active)
same,DuctApe activity index,[2]; [4],8 (active)
CC(=O)N[C@@H]1[C@@H](O)[C@H](O)[C@@H](CO)O[C@@H]1O [N-Acetyl-D-Glucosamine],area under OmniLog respiration curve,[1]; [7],7820 ± 520
same,area under OmniLog respiration curve,[1]; [4],1070 ± 1100
same,DuctApe activity index,[2]; [7],8 (active)
same,DuctApe activity index,[2]; [4],2.33 (inactive)
